This is a sample that favours compounds with a hit; in the whole collection about 4.6% have one here.
LASV entry inh: Lassa virus entry inhibition | Lassa virus pseudotype entry inhibition, cell reporter | Potency, µM (titrated, usually from 37.9 µM), most hits filed as inhibitors | 1.2% of 300,000 active | AID 540256; calls by dose curve; tested in HEK293 cells; further: nearly all actives have a fitted effect of over 50% in size
Vaccinia mCherry: vaccinia inhibition (mCherry reporter). 0.63% of 310,000 active. Vaccinia virus mCherry reporter infection, fluorescence. Potency, µM (series often up to 36.5 µM), most hits filed as inhibitors; calls by dose curve; tested in A549 cells; further: nearly all actives have a fitted effect of over 35% in size
Vaccinia Venus: vaccinia inhibition (Venus reporter). Vaccinia virus Venus reporter expression, fluorescence. Potency, µM (top dose mostly 36.5 µM), hits mostly inhibitors. 0.46% of 330,000 active. AID 720580; calls by dose curve; tested in A549 cells; further: nearly all actives have a fitted effect of over 30% in size
HCV inh: inhibitors of hepatitis C virus infection; Huh7.5.1 HCVcc-Cre infection, luciferase reporter, 44 h; Potency, µM (highest dose often 41.8 µM), usual class: inhibitors; 3.4% of 340,000 active; AID 651820; active means well fitted inhibition curve with a large enough effect; inconclusive means small, poorly fitted or top-dose-only effect, or another doubt; inactive means no such curve, though single readings can be large or run the other way
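1,000 cells/well; 4 h culture; + compound; + HCVcc-Cre (~0.5 moi); 44 h; luciferase substrate, RT 15 min; read 15 sec.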
Marburg entry inh: inhibitors of Marburg virus binding or cell entry. Potency, µM (titrated, usually from 37.8 µM), usual class: inhibitors. 1.8% of 300,000 active. AID 540276. Marburg virus pseudotyped entry inhibition, cell reporter; calls by dose curve; tested in HEK293 cells
Numbers stand for hits; . = inactive; ? = inconclusive; / = no result given; ! = not active in a repeat; [ ] = dose if it differs, or a comment.

SMILES	LASV entry inh	Vaccinia mCherry	Vaccinia Venus	HCV inh	Marburg entry inh
CCCN1C(=O)c2ccccc2NC1c1ccc(OC)cc1OC (stereo not drawn)	.	.	.	.	.
Cc1nc2ccccc2n1CC(O)COCC1CC=CCC1 (stereo not drawn)	.	/	?	11.2µM	.
CCNC(=O)CSc1nnc(-c2cccc(S(=O)(=O)N3CCOCC3)c2)o1	.	11µM	?	.	.
COC(=O)[C@@]12Cc3ccccc3[C@H]1C[C@H](C)[C@@H](C)N2C(=O)C(F)(F)F	/	/	/	/	.
O=C(NCc1ccccc1)C1(C(F)(F)F)CC(CCCO)CCCO1 (stereo not drawn)	/	.	.	.	/
CC1(C)Cc2ccccc2C(/C(=N/O)C(N)=O)=N1	.	.	.	.	.
Cc1ccc(NC(=O)CSc2nc3ccccc3c(=O)n2CCCC(=O)N2CCCC2)cc1	?	/	/	?	8.2µM
CCCc1nc2ccccc2c(=O)n1N	.	.	.	.	.
Cc1ccc(S(=O)(=O)N2CCOCC2)cc1C(=O)Nc1ccc(N2CCCCCC2)cc1	?	?	.	5µM	?
Cc1sc2ncnc(N3CCC(C(=O)Nc4ccc(OC(F)F)c(Cl)c4)CC3)c2c1C	/	/	/	20µM	/
COc1ccc(C)cc1NC(=O)C(=O)NCC(c1cccnc1)N1CCN(c2ccccc2F)CC1 (stereo not drawn)	.	.	.	/	/
Cc1ccc(S(=O)(=O)NC2c3cccc4cccc(c34)C2Sc2nncn2C)cc1 (stereo not drawn)	?	.	.	.	?
O=C(C[C@H]1C[C@H](C(=O)N2CCCCC2)[C@@]2(CCc3ccccc3)c3[nH]c4ccc(Cl)cc4c3CCN2C1=O)NCCCn1ccnc1	/	.	11.2µM	25.1µM	/
O=C1Nc2ccc(C(=O)c3ccco3)cc2/C1=C/c1cc(Cl)c(O)c(Cl)c1	3.15µM	/	/	/	/
Cc1nnc2n(Cc3ccccc3)c(=O)c3c4c(sc3n12)CN(Cc1ccccc1)CC4	/	/	/	/	.
CC(=O)N1CCc2cc(S(=O)(=O)NCCC(=O)NCCc3ccc(C)cc3)ccc21	?	.	.	10µM	?
O=C(CC12CC3CC(CC(C3)C1)C2)N/N=C/c1ccc([N+](=O)[O-])o1	16µM	11µM	28µM	?	?
COc1c(C)cc(C(=O)C2CCCN(C(=O)c3cccc(-n4cccn4)c3)C2)cc1C (stereo not drawn)	?	.	.	?	.
O=C(N/N=C/c1ccc(-c2cccc([N+](=O)[O-])c2)o1)c1ccc([N+](=O)[O-])cc1	.	.	.	10µM	?
CNC(=O)[C@H]1O[C@@H](n2cnc3c(NCc4ccc(N)cc4)ncnc32)[C@H](O)[C@H]1O	/	/	/	/	.
CC1(C)C2CCC(C2)C1(C)NC(=O)CNCC1CCCCC1 (stereo not drawn)	.	.	.	.	8.91µM
CCCCOc1ccc(CC(=O)N(C)O)cc1	/	.	.	/	/
Cc1cc(Cl)ccc1OC(C)C(=O)Nc1ccc(S(=O)(=O)N2CCOCC2)cc1 (stereo not drawn)	?	.	.	11µM	.
CC1(C)Cc2c(ccc3ccccc23)/C(=C/C(=O)N2CCCCC2)N1	.	/	.	?	11µM
COc1ccc(-c2nc(CN3CCN(Cc4ccccc4)CC3)c(C)o2)cc1	/	/	/	.	/
SMILES	LASV entry inh	Vaccinia mCherry	Vaccinia Venus	HCV inh	Marburg entry inh
CCN(CC)C(=O)COc1ccc(/C(C)=N/Nc2ncc(Cl)cc2Cl)cc1	/	/	/	11µM	/
CC(=O)OC[C@H]1O[C@H](C#Cc2ccccc2)C=C[C@H]1O	/	/	/	/	.
O=C(NCC(=O)N(c1ccc(F)cc1)C(C(=O)NC1CCCCC1)c1cccnc1)c1ccco1 (stereo not drawn)	?	.	.	.	?
O=C(Nc1ccc2nc3n(c(=O)c2c1)CCCCC3)c1c(F)ccc([N+](=O)[O-])c1F	?	?	?	14.1µM	7.08µM
CCOC(=O)c1cc(-c2ccc(OC)cc2)n(CCC(=O)Nc2ccc(OC)cc2OC)c1C	?	.	.	/	/
CC1C=CC(C(C2C(=O)CC(C)(C)CC2=O)C2C(=O)CC(C)(C)CC2=O)S1 (stereo not drawn)	/	/	/	/	.
O=c1[nH]c(SCc2ccccc2Cl)nc2c1CCC2	.	/	/	.	.
Cc1ccc(CSCCNC(=O)c2ccc(Cl)c(S(=O)(=O)N3CCOCC3)c2)cc1	?	/	/	22µM	.
O=C1c2cccc3cccc(c23)C(=O)N1CCN1CCN(CC(O)COCc2ccc(Cl)cc2)CC1 (stereo not drawn)	18.4µM	11.2µM	?	11.2µM	?
O=C(COc1ccccc1Cl)Nc1ccc(NC(=O)c2ccco2)cc1	.	.	.	.	.
Cn1c2ccccc2c(=O)c2ccc(NCCc3cccs3)cc21	/	.	?	11µM	/
CCOc1ccc(OCCNC(=O)c2cc(C3CC3)nc3c2cnn3C(C)C)cc1	.	.	.	3.2µM	?
COc1ccc(-c2nc(CN3CCN(c4cc(C)nc(C)c4)CC3)c(C)o2)c2ccccc12	11.2µM	?	11.2µM	?	?
CN=C1c2cc3cc(OC)ccc3n2CCN1Cc1ccccc1	?	?	.	.	11.2µM
COc1cc(/C=C/C(=O)c2ccc(NS(=O)(=O)c3ccc(C)cc3)cc2)cc(OC)c1O	?	?	.	?	?
CCOC(=O)c1ccc(N2C(=O)C[C@@H](Sc3nnc(C)s3)C2=O)cc1	/	/	/	/	.
COC(=O)c1cc(Cl)cc2c(C)c(C3(O)CCCCC3)[nH]c12	/	.	.	8.9µM	/
CC(C)c1c(C(=O)N(C)CC2CCCN(C)C2)cnn1-c1nccc(-c2cccs2)n1 (stereo not drawn)	/	.	.	/	/
OCC1OC(n2cnc3ncccc32)C(O)C1O (stereo not drawn)	/	.	.	/	/
CC1=C(/C=C/C(C)=C/C=C/C(C)=C/C(=O)Nc2ccc(O)cc2)C(C)(C)CCC1	10µM	?	?	6.31µM	?
CC1CCC/C=C/C2CC(O)CC2C(O)/C=C/C(=O)O1 (stereo not drawn)	?	?	?	0.708µM	0.398µM
Cc1cc(C(=O)Nc2cccc(S(=O)(=O)N3CCCCC3)c2)c2ccccc2n1	.	.	.	?	.
O=C(Cn1c(=O)nc(-c2ccccc2)c2ccccc21)Nc1ccc(Cl)c(C(F)(F)F)c1	.	.	.	/	/
Cc1c(C(=O)Nc2nc(-c3ccccn3)cs2)oc2ccccc12	/	/	/	2.82µM	/
c1ccc(-c2csc(Nc3ncccn3)n2)cc1	.	.	.	.	?
SMILES	LASV entry inh	Vaccinia mCherry	Vaccinia Venus	HCV inh	Marburg entry inh
Cc1ccc(CCNC(=O)C2CCN(Cc3nc(-c4ccccc4C)oc3C)CC2)cc1	.	.	.	/	.
C[C@@H]1O[C@@H](O[C@@H]2C=C3CC[C@@H]4[C@@H](CC[C@]5(C)[C@H](c6ccc(=O)oc6)CC[C@@]45O)[C@@]3(C)CC2)[C@H](O)[C@H](O)[C@H]1O	/	10µM	6.3µM	/	/
O=C(Nc1nc(-c2ccccn2)cs1)c1cc2ccccc2o1	?	.	.	?	?
O=C(/C=C/c1ccccc1O)c1ccco1	?	?	13µM	.	.
O=C(COc1ccccc1C(=O)Nc1ccccc1)Nc1ccccc1-c1ccccc1	/	.	.	/	/
COc1cc(/C=N/NC(=O)c2ccc3nc[nH]c3c2)cc(OC)c1OC	.	.[7.34 µM]	.[7.34 µM]	.	.

High-throughput results from PubChem BioAssay.
